In PubChem BioAssay (NCATS):
Inconclusive results are not listed. Calls of active or inactive are those of the source. Unless noted, calls come from the whole dose curve; as a rule, active = well fitted curve in the direction sought with a large enough effect; inconclusive = small, poorly fitted or top-dose-only effect, or another doubt; inactive = no such curve, though single readings can be large; an effect the other way counts as inactive or inconclusive.

Tests used:
[1] = Cell Viability - LYMP2-006 (AID 978); note: % is set by controls: 0 for no effect and ±100 for the full control effect; nearly all actives have a fitted effect of over 60% in size
In short: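 Human lymphoblastoid cells, 2500 per well, were preincubated 5 hr at 37 C, then exposed to compounds for 24 hr at 37 C in complete medium. Viability was read as intracellular ATP by CellTiter-Glo luminescence; AC50 from Hill-equation fits of qHTS concentration-response data.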

[2] = Cell Viability - LYMP2-007 (AID 979);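 note: cells exposed to compound for 24 h before reading; 0% = DMSO only and the negative end = 92 µM tetraoctylammonium bromide; nearly all actives have a fitted effect of over 60% in size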
In short: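 Cells are seeded at 2500 per well and rested 5 hr. Compounds are then added over a concentration series for 24 hr at 37 C. CellTiter-Glo is added for 30 min at room temperature before luminescence reading.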

[3] = Cell Viability - LYMP2-008 (AID 980); note: % is set by controls: 0 for no effect and ±100 for the full control effect; nearly all actives have a fitted effect of over 60% in size
In short: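 Cells seeded at 2500/well and rested 5 hr at 37 C; compounds added over a concentration range and incubated 24 hr at 37 C; CellTiter-Glo added, 30 min at room temperature; luminescence read and AC50 fitted with Hill model.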

[4] = Cell Viability - LYMP2-010 (AID 981); note: % is set by controls: 0 for no effect and ±100 for the full control effect; nearly all actives have a fitted effect of over 55% in size
In short: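 Steps: seed 2500 LYMP2-010 cells per well; incubate 5 hr at 37 C; add compound; incubate 24 hr at 37 C; add CellTiter-Glo, wait 30 min at room temperature; read luminescence. Concentration-response fitted to Hill equation for AC50.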

[5] = Cell Viability - LYMP2-012 (AID 982);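 note: cellular ATP by luciferase luminescence where a drop means cytotoxicity; cells exposed to compound for one day before reading; 0% = DMSO only and full loss = 92 µM tetraoctylammonium bromide; nearly all actives have a fitted effect of over 55% in size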
[6] = Cell Viability - LYMP2-014 (AID 983);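 note: plate controls were DMSO only for no effect and 92 µM tetraoctylammonium bromide for full effect; nearly all actives have a fitted effect of over 50% in size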
In short: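 Cells are plated at 2500/well and left 5 hr at 37 C. Compounds are added across a concentration range and incubated 24 hr at 37 C in complete medium. CellTiter-Glo is added, and luminescence is read after 30 min at room temperature.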

[7] = Cell Viability - LYMP2-016 (AID 984); note: % is set by controls: 0 for no effect and ±100 for the full control effect; nearly all actives have a fitted effect of over 55% in size
In short: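 Human lymphoblastoid cells (LYMP2-016), 2500/well in complete medium, preincubated 5 hr at 37 C, then compound-treated 24 hr at 37 C. Intracellular ATP read by CellTiter-Glo luminescence after 30 min at room temperature; AC50 from Hill-equation concentration-response fits.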

[8] = Cell Viability - LYMP2-018 (AID 985);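 note: compound exposure lasted 24 hr at 37 °C; plate controls were DMSO only for no effect and tetraoctylammonium bromide at 92 µM for full effect; nearly all actives have a fitted effect of over 50% in size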
In short: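 Seed 2500 lymphoblastoid cells per well, incubate 5 hr at 37 C, add compound and incubate 24 hr at 37 C, add CellTiter-Glo, wait 30 min at room temperature, then read luminescence.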

[9] = Cell Viability - LYMP2-020 (AID 986);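 note: plate controls were DMSO only for no effect and tetraoctylammonium bromide at 92 µM for full effect; nearly all actives have a fitted effect of over 55% in size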
In short: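 Seed 2500 cells per well and incubate 5 hr at 37 C. Add compounds at a concentration series and incubate 24 hr at 37 C. Add CellTiter-Glo, wait 30 min at RT, read luminescence, and fit a Hill curve for AC50.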

[10] = Cell Viability - LYMP2-022 (AID 987)
In short: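 Cells were seeded at 2500 per well, rested 5 hr at 37 C, and treated with titrated compounds for 24 hr at 37 C. Cellular ATP was then quantified by luciferase luminescence, and AC50 values were derived from Hill-modelled concentration-response curves.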

[11] = Cell Viability - LYMP2-024 (AID 988);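 note: plate controls were DMSO only for no effect and 92 µM tetraoctylammonium bromide for full effect; nearly all actives have a fitted effect of over 60% in size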
In short: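 qHTS cytotoxicity, human lymphoblastoid line, complete medium; 24 h cpd treatment, 37 C; CellTiter-Glo ATP luminescence readout; tetraoctylammonium bromide positive control; AC50 via Hill fit.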

[12] = Cell Viability - LYMP2-026 (AID 989); note: % is set by controls: 0 for no effect and ±100 for the full control effect; nearly all actives have a fitted effect of over 50% in size
In short: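 Cells are seeded at 2500 per well and held 5 hr at 37 C. Compounds are added in concentration series for 24 hr, then CellTiter-Glo reagent is applied and luminescence read.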

[13] = Cell Viability - LYMP1-002 - Assay at 24 hr (AID 993); note: % is set by controls: 0 for no effect and ±100 for the full control effect
In short: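 Acute toxicity is measured as concentration-dependent loss of cellular ATP in a human lymphoblastoid line (Coriell LYMP1-002) after 24 h treatment in complete medium. ATP is quantified by luciferase luminescence and AC50 derived by Hill modelling.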

[14] = Cell Viability - LYMP1-002 - Assay at 40 hr (AID 994)
In short: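 Cells are plated at 2500 per well and rested 5 hr at 37 C. Compounds are added and incubated 40 hr at 37 C. CellTiter-Glo reagent is added for 30 min at room temperature before luminescence is read.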

[15] = qHTS Assay for Lipid Storage Modulators (AID 1519; calls by dose curve); conditions: Drosophila S3 cells, BODIPY lipid droplet/cell ratio, laser cytometry, cells loaded with oleic acid
In short: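 Cells seeded at 5,000 per well were treated with compounds over a concentration series and loaded with oleic acid (400 uM, as added). Lipid droplet fluorescence (488 nm excitation, 500-530 nm channel) was read by laser-scanning cytometry and normalized to 20 uM Triacsin C.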

[16] = qHTS Assay for Identification of Small Molecule Inducers of Hypoxia Response (AID 2120; active = well fitted curve in the direction sought with a large enough effect in the signal ratio, with a control signal flat, not every such curve was filed as active; the % refers to the signal ratio; note: 0% is about no effect)
In short: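 Cell-based qHTS for reporter induction: hypoxia response element controlled beta-lactamase in ME-180 cells. Compounds incubated 17 h at 37 degrees C; activity from blue/green (460/530 nm) ratio, inducers ranked by AC50.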

[17] = molecular target: Estrogen receptor (Homo sapiens) (UniProt P03372); test: qHTS assay for small molecule antagonists of estrogen receptor alpha signaling (AID 588513; active = well fitted curve in the direction sought with a large enough effect in the signal ratio, with a control signal flat, not every such curve was filed as active; the % refers to the signal ratio; note: % is set by controls: 0 for no effect and ±100 for the full control effect)
In short: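 ER-alpha-UAS-bla GripTite HEK 293 cells in medium with 2% charcoal/dextran-treated FBS were preincubated 4 h at 37 C, dosed with compound (1:2 titration), stimulated with 0.5nM 17-beta-estradiol for 18 h, then read by CCF4 beta-lactamase fluorescence.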

[18] = qHTS assay for small molecule antagonists of peroxisome proliferator-activated receptor delta signaling (AID 588535; active = well fitted inhibition curve with a large enough effect in the signal ratio, with a control signal flat, not every such curve was filed as active; the % refers to the signal ratio;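 for max response: cells co-treated with a PPAR-delta agonist as stimulator during compound exposure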); conditions: HEK293T PPARd-UAS-bla, beta-lactamase FRET ratio, 18 h; 460 nm channel
In short: (§1)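 Inhibition of PPAR-delta response element-driven beta-lactamase expression is measured in HEK293T cells exposed to a compound titration series for 18 hrs at 37 C. Half-maximal inhibition comes from Hill equation fitting.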

[19] = molecular target: Peroxisome proliferator-activated receptor delta (Homo sapiens) (UniProt Q03181); test: as above
In short: as §1

[20] = molecular target: Peroxisome proliferator-activated receptor gamma (Homo sapiens) (UniProt P37231); test: qHTS assay for small molecule agonists of peroxisome proliferator-activated receptor gamma signaling (AID 588536; active = well fitted curve in the direction sought with a large enough effect in the signal ratio, with a control signal flat, not every such curve was filed as active; the % refers to the signal ratio;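 note: 0% = DMSO basal wells and 100% = rosiglitazone at 2 µM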)
In short: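 Using GeneBLAzer HEK293 cells, response was quantified by CCF4 fluorescence and normalized between basal DMSO (0%) and rosiglitazone 2 uM (100%); curves yielded half-maximal stimulation concentration and efficacy.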

[21] = qHTS assay for small molecule agonists of retinoid X receptor alpha signaling (AID 588544; calls by dose curve;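 for activation: 0% = DMSO basal wells and 100% = reference agonist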); conditions: HEK293T RXRa-UAS-bla, beta-lactamase reporter, 18 h; 530 nm emission
[22] = molecular target: Retinoic acid receptor RXR-alpha (Homo sapiens) (UniProt P19793); test: as above
[23] = molecular target: Thyroid hormone receptor beta (Homo sapiens) (UniProt P10828); test: qHTS assay for small molecule agonists of thyroid hormone receptor beta signaling (AID 588545; calls by dose curve)
In short: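 HEK 293 TR-UAS-bla; agonist mode; 18 hrs, 37 C; CCF4, ex 405/em 460 and 530 nm; norm. T3 10 nM = 100%, DMSO = 0%; Hill fit → EC50, efficacy.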

[24] = qHTS assay for small molecule antagonists of retinoid X receptor alpha signaling (AID 588546; active = well fitted inhibition curve with a large enough effect in the signal ratio, with a control signal flat, not every such curve was filed as active; the % refers to the signal ratio;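 note: cells stimulated with 9-cis-retinoic acid as agonist; % is set by controls: 0 for no effect and ±100 for the full control effect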); conditions: HEK293T RXRa-UAS-bla, beta-lactamase ratio, antagonist mode; measured here: W530 green channel, cytotoxicity proxy
In short: (§2)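 Beta-lactamase reporter inhibition, read as CCF4 fluorescence ratio (ex 405, em 460/530 nm) after 2 h at RT. HEK293T UAS-bla cells, 2500/well, were stimulated with 9-cis-RA at 500 or 100 nM final alongside test compound for 18 h at 37 C.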

[25] = molecular target: Retinoic acid receptor RXR-alpha (Homo sapiens) (UniProt P19793); test: as above; conditions: HEK293T RXRa-UAS-bla, beta-lactamase ratio, antagonist mode
In short: as §2

[26] = molecular target: Thyroid hormone receptor beta (Homo sapiens) (UniProt P10828); test: qHTS assay for small molecule antagonists of thyroid hormone receptor beta signaling (AID 588547; active = well fitted inhibition curve with a large enough effect in the signal ratio, with a control signal flat, not every such curve was filed as active; the % refers to the signal ratio;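 note: cells stimulated with 0.4 nM T3 agonist during compound exposure; % is set by controls: 0 for no effect and ±100 for the full control effect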); conditions: TR-UAS-bla HEK293, beta-lactamase ratio, antagonist mode, 18 h
In short: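 TR-UAS-bla GripTite HEK293 cells in 2% charcoal/dextran FBS medium were preincubated 4 h at 37 C, given compound (0.59 nM to 92 uM) plus 0.4 nM T3 (final) for 18 h, then CCF4 for 2 h at RT; Hill fit gave IC50.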

[27] = molecular target: Voltage-gated inwardly rectifying potassium channel KCNH2 (Homo sapiens) (UniProt Q12809); test: qHTS Assay for Small Molecule Inhibitors of the Human hERG Channel Activity (AID 588834);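 note: top concentration of the series differs between compounds; % is set by controls: 0 for no effect and ±100 for the full control effect; lower thallium flux fluorescence means stronger hERG block; nearly all actives have a fitted effect of over 50% in size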
In short: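 In hERG-transduced U2OS cells, dye-loaded for 1 hr at room temperature in dark, test compounds incubated 10 min at 37 °C before thallium stimulation. AC50 values derived by Hill modelling of concentration-response.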

[28] = qHTS assay for small molecule activators of the p53 signaling pathway (AID 651743; active = well fitted activation curve with a large enough effect in the signal ratio, not every such curve was filed as active; the % refers to the signal ratio; note: % of control where 0% means no effect); conditions: HCT-116 p53RE-bla, beta-lactamase FRET ratio, 16 h; activation: stronger effect = higher value
In short: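 Agonist-mode quantitative HTS in HCT-116 cells carrying a p53-response-element beta-lactamase reporter; 16 h compound treatment at 37 C, then FRET substrate loading for 2 h at room temperature and fluorescence read.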

[29] = qHTS assay for small molecule activators of the nuclear factor-kappa B (NF-kB) signaling pathway (AID 651749; active = well fitted activation curve with a large enough effect in the signal ratio; the % refers to the signal ratio; note: % of control where 0% means no effect); conditions: NF-kB-bla ME-180 cells, beta-lactamase FRET ratio, 16 h; stronger effect = higher value
In short: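 Human ME-180 cervical cells with an NF-kB-bla construct; compounds added via 23 nL pin transfer, DMSO as vehicle; incubation 16 hr. Reporter activity measured by FRET disruption.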

[30] = qHTS assay for small molecule disruptors of the mitochondrial membrane potential - 1 hr assay (AID 651754; calls by dose curve; note: potency is the fitted concentration of half-maximal effect; nearly all actives have a fitted effect of over 35% in size)
In short: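 Loss of mitochondrial potential shifts the cationic dye from red mitochondrial aggregates to green cytoplasmic monomers. Cells (HepG2) are treated with compound for 1 hr before a 30 min dye incubation at 37C.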

[31] = qHTS assay for small molecule disruptors of the mitochondrial membrane potential - 5 hr assay (AID 651755; calls by dose curve; note: potency is the fitted concentration of half-maximal effect; nearly all actives have a fitted effect of over 40% in size)
In short: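 Seed HepG2 overnight, add compound, incubate 5 hr at 37C and 5% CO2, stain 30 min with Mito-MPS, then measure monomer (490/535 nm) and aggregate (540/590 nm) fluorescence.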

[32] = molecular target: Tumor necrosis factor (Homo sapiens) (UniProt P01375); test: qHTS assay to identify small molecules that stimulate Tumor Necrosis Factor-alpha (TNF-alpha) secretion (AID 651757; active = well fitted curve in the direction sought with a large enough effect in the signal ratio; the % refers to the signal ratio; note: 0% is about no effect)
In short: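 Human monocytic THP-1 cells are plated, treated with compound and held at 37 C for 17 hrs. Labeled anti-TNF-alpha antibody mixture is then added; after 3 hr at room temperature, TR-FRET signal reports secreted TNF-alpha.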

[33] = qHTS assay for environmental chemicals that activate the Aryl hydrocarbon Receptor (AhR) signaling pathway (AID 651777); conditions: 1A2-DRE human hepatoma cells, luciferase, 24 h; activation: stronger effect = higher value; note: potency is the fitted concentration of half-maximal effect; nearly all actives have a fitted effect of over 15% in size
In short: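 Human hepatoma 1A2-DRE cells, stably carrying a dioxin response element and CYP1A2 promoter driving luciferase, were exposed to compounds for 24 hr at 37 C and 5% CO2. Luciferase signal was then read after 30 min One-Glo at room temperature.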

[34] = molecular target: Peroxisome proliferator-activated receptor alpha (Homo sapiens) (UniProt Q07869); test: qHTS assay for small molecule agonists of the peroxisome proliferator-activated receptor alpha (PPARalpha) signaling pathway (AID 651778); conditions: PathHunter PPARalpha complementation, chemiluminescence, 6 h; stronger effect = higher value; note: % of control where 0% means no effect
In short: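 Cells plated at 2,000/well and held overnight at 37 C, 5% CO2, then compound added by pin tool for 6 hr; after PathHunter detection reagent and 60 min at room temperature, chemiluminescence from enzyme complementation was read.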

[35] = molecular target: Nuclear receptor ROR-gamma (Homo sapiens) (UniProt P51449); test: qHTS assay for small molecule antagonists of the retinoid-related orphan receptor gamma (ROR-gamma) signaling pathway (AID 651802)
In short: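 Steps: cells dispensed; compound or DMSO transferred by pin tool; doxycycline added to induce the ROR response element-driven luciferase; plates held 16hr at 37C; ONE-Glo added and luminescence measured.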

[36] = qHTS assay for small molecule antagonists of the retinoid-related orphan receptor gamma (ROR-gamma) signaling pathway - cell viability counter screen (AID 720652; active = well fitted curve in the direction sought with a large enough effect in the repeat runs; an effect the other way counts as inactive or inconclusive)
In short: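 Steps: seed CHO cells bearing TET-inducible ROR and ROR response element-luciferase; rest 5 hr at 37 C; add compound, then doxycycline; incubate 16 hr; add CellTiter-Glo and read luminescence as ATP-based viability.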

[37] = qHTS assay for small molecule agonists of the antioxidant response element (ARE) signaling pathway measured by Nrf2-dependant transcriptional activity - cell viability counter screen (AID 720653; active = well fitted curve in the direction sought with a large enough effect in the repeat runs; an effect the other way counts as inactive or inconclusive; note: % is set by controls: 0 for no effect and ±100 for the full control effect); conditions: ARE-bla HepG2 viability, CellTiter-Glo ATP luminescence, 16 h; stronger effect = lower value
In short: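 ARE-bla HepG2 cells (2,000/well) rested 5 hrs at 37C/5% CO2, then exposed to compounds in DMSO for 16 hrs. Viability was read in the same wells as intracellular ATP by luminescence, 30 min at room temperature after reagent addition.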

[38] = qHTS assay for cell viability of HEK293 cells (AID 743288); conditions: ATP luminescence (CellTiter-Glo), 18 h, stronger effect = lower value
In short: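 After 18 h compound exposure at 37 C, parental HEK293 cells (2,000/well) are lysed with CellTiter-Glo and luminescence is read following 30 min at room temperature.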

[39] = qHTS assay for cell viability of the p53RE-bla HCT-116 cell line (AID 743292)
In short: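 CellSensor p53RE-bla HCT-116 cells, 4,000/well, preincubated 5 h at 37 C, then exposed to compounds in DMSO for 16 h at 37 C. Viability read as CellTiter-Glo luminescence (intracellular ATP) after 30 min at room temperature.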

[40] = molecular target: Calcium and integrin-binding protein 1 (Homo sapiens) (UniProt Q99828); test: Primary qHTS for Identification of Calcium Integrin Binding Protein 1 (CIB1) Competitor (AID 1508620)
In short: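 Fluorescence polarization competition: CIB1-GST (1 uM final) preincubated with compound 15 min at room temperature, then FITC-labeled alphaIIb peptide (100 nM final) added for another 15 min. Polarization read at Ex 480/Em 540.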

Thyroid hormone receptor beta (Homo sapiens), sequence (P10828 whole entry, looked up): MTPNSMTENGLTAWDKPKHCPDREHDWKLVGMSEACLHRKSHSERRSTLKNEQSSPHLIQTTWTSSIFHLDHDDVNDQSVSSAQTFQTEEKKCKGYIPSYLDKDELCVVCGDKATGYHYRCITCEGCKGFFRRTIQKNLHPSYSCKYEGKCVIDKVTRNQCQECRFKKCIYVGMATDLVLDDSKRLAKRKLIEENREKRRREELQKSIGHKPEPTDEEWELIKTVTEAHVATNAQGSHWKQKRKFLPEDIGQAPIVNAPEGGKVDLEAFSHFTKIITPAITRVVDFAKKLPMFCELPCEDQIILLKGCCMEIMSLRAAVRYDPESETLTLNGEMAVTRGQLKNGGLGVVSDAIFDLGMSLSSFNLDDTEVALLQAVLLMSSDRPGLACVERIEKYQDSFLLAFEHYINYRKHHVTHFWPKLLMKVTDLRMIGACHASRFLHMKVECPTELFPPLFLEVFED
Retinoic acid receptor RXR-alpha (Homo sapiens), sequence (P19793 whole entry, looked up): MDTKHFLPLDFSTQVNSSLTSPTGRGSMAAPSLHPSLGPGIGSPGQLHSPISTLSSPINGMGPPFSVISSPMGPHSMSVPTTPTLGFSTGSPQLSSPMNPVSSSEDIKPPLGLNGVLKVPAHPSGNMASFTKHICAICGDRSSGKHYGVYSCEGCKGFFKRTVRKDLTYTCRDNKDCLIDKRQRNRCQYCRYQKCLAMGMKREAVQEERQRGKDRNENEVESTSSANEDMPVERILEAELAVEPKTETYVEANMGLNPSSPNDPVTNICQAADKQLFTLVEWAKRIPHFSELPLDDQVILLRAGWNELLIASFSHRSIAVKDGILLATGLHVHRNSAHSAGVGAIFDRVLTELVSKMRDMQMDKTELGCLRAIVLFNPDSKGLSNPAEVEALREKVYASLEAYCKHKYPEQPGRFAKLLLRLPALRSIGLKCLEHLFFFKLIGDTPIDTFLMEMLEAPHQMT
Peroxisome proliferator-activated receptor delta (Homo sapiens), sequence (Q03181 whole entry, looked up): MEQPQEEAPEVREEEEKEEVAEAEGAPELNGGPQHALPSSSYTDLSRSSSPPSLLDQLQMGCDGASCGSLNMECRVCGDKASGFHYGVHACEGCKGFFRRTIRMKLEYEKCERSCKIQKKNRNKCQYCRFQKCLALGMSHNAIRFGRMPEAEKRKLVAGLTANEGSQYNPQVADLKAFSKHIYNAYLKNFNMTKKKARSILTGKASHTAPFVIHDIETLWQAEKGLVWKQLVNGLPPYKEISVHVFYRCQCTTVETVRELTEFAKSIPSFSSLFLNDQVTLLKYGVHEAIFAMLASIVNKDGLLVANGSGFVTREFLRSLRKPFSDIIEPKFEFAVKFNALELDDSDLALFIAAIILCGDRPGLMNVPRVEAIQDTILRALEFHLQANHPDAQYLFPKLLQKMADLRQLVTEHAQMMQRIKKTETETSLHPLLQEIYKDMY
Calcium and integrin-binding protein 1 (Homo sapiens), sequence (Q99828 whole entry, looked up): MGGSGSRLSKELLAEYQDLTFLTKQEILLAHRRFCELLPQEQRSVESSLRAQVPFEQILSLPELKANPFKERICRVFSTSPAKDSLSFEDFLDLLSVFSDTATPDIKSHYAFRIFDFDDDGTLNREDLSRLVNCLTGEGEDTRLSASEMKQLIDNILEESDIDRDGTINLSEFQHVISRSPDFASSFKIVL
Nuclear receptor ROR-gamma (Homo sapiens), sequence (P51449 whole entry, looked up): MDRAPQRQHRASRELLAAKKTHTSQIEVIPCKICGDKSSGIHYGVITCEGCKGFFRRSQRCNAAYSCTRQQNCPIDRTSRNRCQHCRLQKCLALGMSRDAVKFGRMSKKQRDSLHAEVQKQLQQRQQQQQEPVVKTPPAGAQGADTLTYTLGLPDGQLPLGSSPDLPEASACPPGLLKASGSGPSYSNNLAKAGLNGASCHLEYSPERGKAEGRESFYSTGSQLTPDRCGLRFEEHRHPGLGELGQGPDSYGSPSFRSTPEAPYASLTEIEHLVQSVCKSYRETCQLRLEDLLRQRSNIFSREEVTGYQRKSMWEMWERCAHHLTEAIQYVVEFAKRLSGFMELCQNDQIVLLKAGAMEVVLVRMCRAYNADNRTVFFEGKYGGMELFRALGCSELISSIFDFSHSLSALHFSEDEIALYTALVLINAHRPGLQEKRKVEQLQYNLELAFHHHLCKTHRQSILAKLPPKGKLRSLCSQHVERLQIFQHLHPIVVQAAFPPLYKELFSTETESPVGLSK
Voltage-gated inwardly rectifying potassium channel KCNH2 (Homo sapiens), sequence (Q12809 whole entry, looked up): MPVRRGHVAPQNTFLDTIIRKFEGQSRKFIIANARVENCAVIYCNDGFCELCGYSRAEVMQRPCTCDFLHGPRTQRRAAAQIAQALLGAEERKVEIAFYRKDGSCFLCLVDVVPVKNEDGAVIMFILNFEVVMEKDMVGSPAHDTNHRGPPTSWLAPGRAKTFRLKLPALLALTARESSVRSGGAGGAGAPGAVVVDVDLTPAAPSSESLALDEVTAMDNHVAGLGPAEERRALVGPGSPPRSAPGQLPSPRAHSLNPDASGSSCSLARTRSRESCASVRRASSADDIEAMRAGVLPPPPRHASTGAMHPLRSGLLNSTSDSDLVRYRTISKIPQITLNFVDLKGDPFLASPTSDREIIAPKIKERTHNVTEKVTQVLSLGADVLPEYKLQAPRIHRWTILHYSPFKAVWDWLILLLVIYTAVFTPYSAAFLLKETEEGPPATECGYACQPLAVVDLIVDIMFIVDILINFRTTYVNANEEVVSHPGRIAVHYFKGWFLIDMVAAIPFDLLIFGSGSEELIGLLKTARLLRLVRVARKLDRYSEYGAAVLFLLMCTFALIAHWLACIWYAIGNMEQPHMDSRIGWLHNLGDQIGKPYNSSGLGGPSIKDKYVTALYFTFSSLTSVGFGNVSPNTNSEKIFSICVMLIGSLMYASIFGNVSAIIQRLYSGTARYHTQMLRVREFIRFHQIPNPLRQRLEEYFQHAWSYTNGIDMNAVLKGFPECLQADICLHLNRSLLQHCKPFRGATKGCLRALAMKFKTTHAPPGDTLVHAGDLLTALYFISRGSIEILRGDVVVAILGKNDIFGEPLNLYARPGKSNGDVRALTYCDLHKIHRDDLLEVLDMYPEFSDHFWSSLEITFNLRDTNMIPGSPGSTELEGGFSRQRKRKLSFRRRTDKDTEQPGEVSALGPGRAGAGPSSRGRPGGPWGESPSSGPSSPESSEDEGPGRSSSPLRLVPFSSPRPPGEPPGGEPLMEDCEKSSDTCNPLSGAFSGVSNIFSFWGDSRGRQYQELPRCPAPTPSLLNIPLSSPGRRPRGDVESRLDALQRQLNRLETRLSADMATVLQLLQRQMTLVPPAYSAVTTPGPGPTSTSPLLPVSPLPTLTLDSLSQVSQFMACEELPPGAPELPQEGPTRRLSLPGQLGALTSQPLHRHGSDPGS
Peroxisome proliferator-activated receptor alpha (Homo sapiens), sequence (Q07869 whole entry, looked up): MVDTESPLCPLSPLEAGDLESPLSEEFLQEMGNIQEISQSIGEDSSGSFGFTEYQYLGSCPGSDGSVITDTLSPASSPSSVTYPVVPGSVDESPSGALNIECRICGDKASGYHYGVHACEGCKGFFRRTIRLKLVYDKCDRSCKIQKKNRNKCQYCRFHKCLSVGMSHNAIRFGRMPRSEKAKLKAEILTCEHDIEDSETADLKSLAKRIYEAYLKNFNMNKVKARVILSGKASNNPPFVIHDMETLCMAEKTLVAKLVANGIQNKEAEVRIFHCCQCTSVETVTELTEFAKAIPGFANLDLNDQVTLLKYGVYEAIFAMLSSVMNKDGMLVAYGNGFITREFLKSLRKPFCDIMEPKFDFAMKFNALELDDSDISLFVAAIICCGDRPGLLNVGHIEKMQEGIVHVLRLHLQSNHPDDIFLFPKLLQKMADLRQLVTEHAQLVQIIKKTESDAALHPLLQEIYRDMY
Tumor necrosis factor (Homo sapiens), sequence (P01375 whole entry, looked up): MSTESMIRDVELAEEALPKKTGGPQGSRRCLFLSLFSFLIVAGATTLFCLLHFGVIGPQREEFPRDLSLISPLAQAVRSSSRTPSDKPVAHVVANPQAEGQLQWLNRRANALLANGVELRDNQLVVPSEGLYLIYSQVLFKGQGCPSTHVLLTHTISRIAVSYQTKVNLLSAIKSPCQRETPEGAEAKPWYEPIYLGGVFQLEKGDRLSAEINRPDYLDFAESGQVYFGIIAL
Estrogen receptor (Homo sapiens), sequence (P03372 whole entry, looked up): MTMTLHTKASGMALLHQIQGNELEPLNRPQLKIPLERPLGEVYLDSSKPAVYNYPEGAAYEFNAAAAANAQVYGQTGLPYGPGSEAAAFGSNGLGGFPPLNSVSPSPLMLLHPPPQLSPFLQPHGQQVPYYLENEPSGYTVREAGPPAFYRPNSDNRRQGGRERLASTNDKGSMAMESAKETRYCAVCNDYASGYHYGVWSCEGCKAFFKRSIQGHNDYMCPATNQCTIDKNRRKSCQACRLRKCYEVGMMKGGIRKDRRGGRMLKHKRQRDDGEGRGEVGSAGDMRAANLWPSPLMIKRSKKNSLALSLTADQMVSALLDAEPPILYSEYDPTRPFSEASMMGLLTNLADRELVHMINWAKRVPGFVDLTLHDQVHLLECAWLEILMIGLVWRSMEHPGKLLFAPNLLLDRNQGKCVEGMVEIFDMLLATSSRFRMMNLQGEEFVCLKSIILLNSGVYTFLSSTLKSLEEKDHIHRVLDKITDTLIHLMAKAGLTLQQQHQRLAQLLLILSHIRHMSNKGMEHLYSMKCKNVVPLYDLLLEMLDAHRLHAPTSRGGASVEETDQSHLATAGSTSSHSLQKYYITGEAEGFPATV

O=C(Nc1ccccc1)Nc1ccccc1
-7.95%: max response [18]
-3.21%: max response ([15]; measured here: cell count channel max response)
-6.23%: max response [21]
11.7%: max response ([15]; measured here: lipid channel max response)
-7.85%: max response [24]
active: Potency [30] 10.6 µM | Potency [31] 13.3 µM | Potency [33] 12.6 µM
inactive: outcome [1] | outcome [2] | outcome [3] | outcome [4] | outcome [5] | outcome [6] | outcome [7] | outcome [8] | outcome [9] | outcome [10] | outcome [11] | outcome [12] | outcome [13] | outcome [14] | activity change, negative = inhibition ([15]; at 57.5 µM (top of the series)) 11.8% | outcome [16] | outcome [17] | outcome [19] | outcome [20] | outcome [22] | outcome [23] | max response [25] -1.03% | activity change % (negative = inhibition) [26] -2.58% | Potency [27] | activation [28] -2.22% | activation [29] 0.321% | Potency [32] | max response [34] -3.47% | outcome [35] | outcome [36] | max response [37] -0.927% | max response [38] -16.1% | Potency [39] | Potency [40]
